Source: PubChem BioAssay (Tox21)
Values joined by “and” are separate entries in the source; they are usually repeats but may differ in a detail not shown here. Equal values may be shown once. Results filed as inconclusive are left out. A structure can be active in one record and inactive in another. Active and inactive are the calls of the source. Unless noted, the call rests on the fitted dose curve; in most records, active means well fitted curve in the direction sought with a large enough effect in the repeat runs; inconclusive means weak or mixed curves; inactive means no such curve, though single readings can be large; an effect the other way counts as inactive or inconclusive.

Assays:
[1] = qHTS assay to identify small molecule antagonists of the estrogen related receptor (ERR) signaling pathway from Tox21 library (AID 1224848); further: nearly all actives have a fitted effect of over 50% in size
In short: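 Screening used an ERR reporter line supplied by NTP, exposed for 18 h at 37 C to library compounds delivered in DMSO. Signal was luciferase luminescence developed with ONE-Glo at room temperature for 30 min.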

[2] = qHTS assay to identify small molecule agonists of the estrogen related receptor (ERR) signaling pathway from Tox21 library (AID 1224849; calls by dose curve; further: nearly all actives have a fitted effect of over 15% in size); settings: ERR reporter cell line, ONE-Glo luciferase, 18 h; at 92.4 µM (top of the series)
In short: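 ERR cells, 6 h pre-incubation 37 C/5% CO2; cpd in DMSO pinned; 18 h 37 C; ONE-Glo added, 30 min RT; luminescence read. Agonist mode, qHTS.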

[3] = qHTS RealTime-Glo MT Cell Viability Assay in HepG2 cells - 24 hour (AID 1224867); further: nearly all actives have a fitted effect of over 50% in size
In short: (§1)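 Real-time, nonlytic viability: 600 HepG2 cells/well mixed with NanoLuc enzyme plus prosubstrate; 5 h settle, compound (DMSO) added by pintool; luminescence monitored over 40 h at 37 C.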

[4] = qHTS RealTime-Glo MT Cell Viability Assay in HEK293 cells - 32 hour (AID 1224868); further: top concentration of the series differs between compounds; nearly all actives have a fitted effect of over 50% in size
In short: (§2)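 Cells + reagent dispensed (600 cells/well, HEK293) → 5 h at 37 C/5% CO2 → 23 nL compound in DMSO pinned → 40 h at 37 C → luminescence read at 0, 8, 16, 24, 32, 40 h.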

[5] = A CellTox Green Cytotoxicity Assay to monitor cytotoxicity in HEK293 cells - 0 hour (AID 1224869); further: nearly all actives have a fitted effect of over 50% in size
In short: (§3)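 Nonlytic real-time cytotoxicity: HEK293 + CellTox Green reagent plated, 5 h preincubation, pintool compound addition (23 nL in DMSO), 37 C for 40 h, fluorescence measured at successive time points.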

[6] = qHTS RealTime-Glo MT Cell Viability Assay in HepG2 cells - 40 hour (AID 1224870); further: nearly all actives have a fitted effect of over 50% in size
In short: (§4)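 HepG2 cells mixed with RealTime-Glo MT reagents (NanoLuc plus cell-permeant prosubstrate) were seeded at 600 cells/well, incubated 5 h at 37 C/5% CO2, then pinned with compounds in DMSO; nonlytic luminescence tracked viability during 40 h treatment.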

[7] = A CellTox Green Cytotoxicity Assay to monitor cytotoxicity in HEK293 cells - 40 hour (AID 1224871); further: nearly all actives have a fitted effect of over 45% in size
In short: as §3

[8] = qHTS RealTime-Glo MT Cell Viability Assay in HEK293 cells - 16 hour (AID 1224872)
In short: as §2

[9] = qHTS RealTime-Glo MT Cell Viability Assay in HepG2 cells - 8 hour (AID 1224873); further: nearly all actives have a fitted effect of over 55% in size
In short: as §4

[10] = qHTS RealTime-Glo MT Cell Viability Assay in HEK293 cells - 40 hour (AID 1224874); settings: RealTime-Glo luminescence; max response: stronger effect = lower value; further: nearly all actives have a fitted effect of over 50% in size
In short: (§5)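 Cells were seeded together with NanoLuc luciferase and a prosubstrate that viable cells reduce to a luciferase substrate. After a 5 h incubation at 37 C/5% CO2, compounds were added and luminescence was measured repeatedly during 40 h of treatment.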

[11] = A CellTox Green Cytotoxicity Assay to monitor cytotoxicity in HEK293 cells - 24 hour (AID 1224875); further: nearly all actives have a fitted effect of over 45% in size
In short: as §3

[12] = A CellTox Green Cytotoxicity Assay to monitor cytotoxicity in HepG2 cells - 16 hour (AID 1224876); further: nearly all actives have a fitted effect of over 45% in size; further: potency means the concentration at half of the fitted maximal effect
In short: (§6)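 Read-out is fluorescence of a cyanine dye excluded from live cells that stains DNA of dead HepG2 cells, with signal proportional to cytotoxicity. Plates were read at 0, 8, 16, 24, 32 and 40 h after compound addition.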

[13] = qHTS RealTime-Glo MT Cell Viability Assay in HepG2 cells - 32 hour (AID 1224877); further: nearly all actives have a fitted effect of over 55% in size
In short: as §1

[14] = A CellTox Green Cytotoxicity Assay to monitor cytotoxicity in HepG2 cells - 24 hour (AID 1224878); further: nearly all actives have a fitted effect of over 45% in size; further: potency means the concentration at half of the fitted maximal effect
In short: as §6

[15] = A CellTox Green Cytotoxicity Assay to monitor cytotoxicity in HepG2 cells - 40 hour (AID 1224879); further: nearly all actives have a fitted effect of over 40% in size
In short: as §6

[16] = qHTS RealTime-Glo MT Cell Viability Assay in HEK293 cells - 0 hour (AID 1224880)
In short: as §5

[17] = A CellTox Green Cytotoxicity Assay to monitor cytotoxicity in HepG2 cells - 0 hour (AID 1224882); further: nearly all actives have a fitted effect of over 35% in size
In short: as §6

[18] = A CellTox Green Cytotoxicity Assay to monitor cytotoxicity in HepG2 cells - 32 hour (AID 1224883); further: nearly all actives have a fitted effect of over 50% in size; further: potency means the concentration at half of the fitted maximal effect
In short: as §6

[19] = A CellTox Green Cytotoxicity Assay to monitor cytotoxicity in HEK293 cells - 8 hour (AID 1224884); further: nearly all actives have a fitted effect of over 35% in size
In short: as §3

[20] = A CellTox Green Cytotoxicity Assay to monitor cytotoxicity in HEK293 cells - 32 hour (AID 1224881); further: nearly all actives have a fitted effect of over 40% in size
In short: as §3
On the % scale 0 is the no-effect control and ±100 the full control effect.

CC(C)(N)CO
inactive: Potency [1] | activity change, positive = activation [2] 3.88% and 1.99% | outcome [3] | Potency [4] | outcome [5] | outcome [6] | Potency [7] | Potency [8] | outcome [9] | max response [10] 5.94% and 1.04% | Potency [11] | Potency [12] | outcome [13] | Potency [14] | Potency [15] | Potency [16] | outcome [17] | Potency [18] | outcome [19]

COS(C)(=O)=O
inactive: Potency [1] | activity change, positive = activation [2] 1.76% and -2.76% | Potency [4] | outcome [5] | outcome [6] | Potency [7] | Potency [8] | outcome [9] | max response [10] 0.0927% and -3.51% | Potency [11] | Potency [12] | outcome [13] | Potency [14] | Potency [15] | Potency [16] | outcome [17] | Potency [18] | outcome [19]

OCc1cccnc1
inactive: outcome [3] | Potency [4] | outcome [5] | outcome [6] | Potency [7] | Potency [8] | outcome [9] | max response [10] -2.21% and -1.61% | Potency [11] | outcome [13] | Potency [14] | Potency [16] | Potency [20] | outcome [17] | Potency [18] | outcome [19]

CC(O)COCC(C)O (configuration not stated)
inactive: outcome [3] | Potency [4] | outcome [5] | outcome [6] | Potency [7] | Potency [8] | outcome [9] | max response [10] -1.78% and 1.64% | Potency [11] | Potency [12] | outcome [13] | Potency [14] | Potency [15] | Potency [16] | Potency [20] | outcome [17] | Potency [18] | outcome [19]

CCCCC(CC)CO (configuration not stated)
inactive: outcome [3] | Potency [4] | outcome [5] | outcome [6] | Potency [7] | Potency [8] | outcome [9] | max response [10] 6.29% and 2.53% | Potency [11] | outcome [13] | Potency [14] | Potency [15] | Potency [16] | Potency [20] | outcome [17] | Potency [18] | outcome [19]

COc1ccc(Cl)cc1C(=O)NCCc1ccc(S(=O)(=O)NC(=O)NC2CCCCC2)cc1
inactive: outcome [3] | Potency [4] | outcome [5] | outcome [6] | Potency [7] | Potency [8] | outcome [9] | max response [10] -19.9% and -25.1% | Potency [11] | outcome [13] | Potency [14] | Potency [15] | outcome [17] | Potency [18] | outcome [19]

CC1=CCC2CC1C2(C)C (configuration not stated)
inactive: outcome [3] | Potency [4] | outcome [6] | Potency [7] | Potency [8] | outcome [9] | max response [10] -11.4% and 10.5% | Potency [11] | Potency [12] | outcome [13] | Potency [14] | Potency [16] | Potency [20] | outcome [17] | Potency [18] | outcome [19]

COc1ccc(NC(C)=O)cc1N
inactive and 43.6 µM (active): Potency [18]
inactive and 21.9 µM (active): Potency [12]
inactive: outcome [3] | outcome [5] | outcome [6] | Potency [7] | Potency [8] | outcome [9] | max response [10] 6.82% and 6.45% | Potency [11] | outcome [13] | Potency [16] | Potency [20] | outcome [17] | outcome [19]
inactive and 49 µM (active): Potency [14]

CC(c1cc2ccccc2s1)N(O)C(N)=O (configuration not stated)
inactive: outcome [3] | Potency [4] | outcome [6] | Potency [7] | Potency [8] | outcome [9] | max response [10] -14.9% and -8.57% | Potency [11] | Potency [12] | outcome [13] | Potency [14] | Potency [15] | Potency [16] | outcome [17] | Potency [18] | outcome [19]

CCCCCOC(C)=O
inactive: outcome [3] | Potency [4] | outcome [5] | outcome [6] | Potency [7] | Potency [8] | outcome [9] | max response [10] -23.8% and 1.43% | Potency [11] | Potency [12] | outcome [13] | Potency [14] | Potency [15] | Potency [16] | outcome [17] | Potency [18] | outcome [19]

COc1cc(Cc2cnc(N)nc2N)cc(OC)c1OC
inactive: outcome [3] | outcome [5] | outcome [6] | Potency [7] | Potency [8] | outcome [9] | max response [10] -23% and -15.6% | Potency [11] | Potency [12] | outcome [13] | Potency [14] | Potency [16] | outcome [17] | Potency [18] | outcome [19]

O=C=NCCCCCCN=C=O
inactive: outcome [3] | Potency [4] | outcome [6] | Potency [7] | Potency [8] | outcome [9] | max response [10] 4.38% | Potency [11] | Potency [12] | outcome [13] | Potency [14] | Potency [15] | Potency [16] | Potency [20] | outcome [17] | Potency [18] | outcome [19]

CCCCCCOCCO
inactive: outcome [3] | Potency [4] | outcome [5] | outcome [6] | Potency [7] | Potency [8] | outcome [9] | max response [10] -2.7% and 0.672% | Potency [11] | outcome [13] | Potency [14] | Potency [15] | Potency [16] | Potency [20] | outcome [17] | Potency [18] | outcome [19]
